# Laboratory results as given in PubChem BioAssay (NCATS).
# Where “and” joins values, the source holds several entries; their conditions need not be identical. Identical values can stand only once. Inconclusive results are not listed. A call without a number means that no potency is given here. Calls of active or inactive are those of the source. Calls follow the shape of the dose curve; as a rule, active = well fitted curve in the direction sought with a large enough effect; inconclusive = small, poorly fitted or top-dose-only effect, or another doubt; inactive = no such curve, though single readings can be large; an effect the other way counts as inactive or inconclusive.
# Experiments:
# [1] = molecular target: Calcium and integrin-binding protein 1 (Homo sapiens) (UniProt Q99828); experiment: Primary qHTS for Identification of Calcium Integrin Binding Protein 1 (CIB1) Competitor (AID 1508620);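 also: GST tagged CIB1 binding a fluorescein labelled alphaIIb integrin peptide tracer; top concentration of the series differs between compounds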
# Calcium and integrin-binding protein 1 (Homo sapiens), sequence (Q99828 whole entry, looked up): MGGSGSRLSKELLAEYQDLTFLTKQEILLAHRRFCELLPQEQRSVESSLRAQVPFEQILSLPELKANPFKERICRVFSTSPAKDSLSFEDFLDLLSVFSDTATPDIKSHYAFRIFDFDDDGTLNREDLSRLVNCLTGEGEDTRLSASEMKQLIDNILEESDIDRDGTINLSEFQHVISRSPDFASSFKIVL
# How it was run: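 Fluorescence polarization competition: CIB1-GST (1 uM final) preincubated with compound 15 min at room temperature, then FITC-labeled alphaIIb peptide (100 nM final) added for another 15 min. Polarization read at Ex 480/Em 540.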
# [2] = Vero-766 cells viability qHTS against the NCATS CANVASS Library: Counterscreen for Zika virus inhibition assay (AID 1347394); also: series mostly up to about 46 µM; nearly all actives have a fitted effect of over 60% in size
# How it was run: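 Counterscreen for toxicity: Vero 766 cells exposed 72 h to an 11-point compound series, viability by CellTiter-Glo.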
# [3] = qHTS for inhibitors of Wild type Zika virus screened against the NCATS CANVASS Library (AID 1347396);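 also: ATP luminescence of surviving cells so rescue from viral cell killing; series mostly up to about 46 µM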
# How it was run: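 Protection against wild-type Zika cytopathic effect is measured in African green monkey Vero 766 cells exposed to an 11-point compound series. Surviving cells are quantified by CellTiter Glo luminescence after 72 h.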
# [4] = Viability qHTS for inhibitors of the SERCaMP assay screened against the NCATS CANVASS Library (AID 1347400); also: series mostly up to about 92 µM; nearly all actives have a fitted effect of over 70% in size
# How it was run: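 SH-SY5Y-GLuc SERCaMP MJH297-derived cells, 1000/well, plated 4 h, then exposed to compounds in an 11-point qHTS series for 48 h at 37C. Viability read as CellTiter-Glo luminescence.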
# [5] = Redox Reaction Profiling qHTS: Assay Interference Panel against the NCATS CANVASS Library (AID 1347401)
# How it was run: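 Resazurin (5 uM) conversion to resorufin measured with 200 uM DTT in 50 mM HEPES pH 7.3, 50 mM NaCl. Compounds tested in 11-point qHTS series. Fluorescence (ex 525/em 598 nm) read before and after 15 min dark incubation.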
# [6] = molecular target: Calcium and integrin-binding protein 1 (Homo sapiens) (UniProt Q99828); experiment: Confirmatory qHTS for Identification of Calcium Integrin Binding Protein 1 (CIB1) Competitor (AID 1508617); also: nearly all actives have a fitted effect of over 65% in size; also: potency is read from the fitted curve at half-maximal effect
# How it was run: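 Confirmatory qHTS measures displacement of a FITC-alphaIIb peptide (100 nM) from CIB1-GST (1 uM) by fluorescence polarization. Calcium-containing HEPES buffer, pH 7.4; two 15 min room-temperature incubations.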
# [7] = qHTS to identify inhibitors of the type 1 interferon - major histocompatibility complex class I in skeletal muscle: primary screen against the NCATS Mechanism Interrogation Plate v5.0 (MIPE) Libary (AID 1347411); also: nearly all actives have a fitted effect of over 65% in size
# How it was run: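 Immortalized human myoblasts (C25cl48) with HiBit knocked into endogenous HLA-B*08:01 were stimulated with 4 ng/ml IFN-beta and given compounds in 11-point 1:3 titration from 46 uM. After 24 h at 37 C, lytic HiBiT luminescence was read.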
# [8] = Counterscreen qHTS for small molecule stabilizers of the endoplasmic reticulum resident proteome: GLuc-NoTag assay (AID 1508627); conditions: Gaussia luciferase NoTag secretion counterscreen, luminescence; thapsigargin 100 nM for final 4 h; also: potency is read from the fitted curve at half-maximal effect
# How it was run: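 SH-SY5Y cells stably expressing constitutively secreted GLuc (no SERCaMP tag) were pre-incubated 5 h, treated with compound for 19 h, then 100 nM thapsigargin for 4 h at 37C; medium GLuc read by coelenterazine luminescence.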
# [9] = Confirmatory qHTS for small molecule stabilizers of the endoplasmic reticulum resident proteome: Secreted ER Calcium Modulated Protein (SERCaMP) assay (AID 1508628); also: series mostly up to about 76 µM; nearly all actives have a fitted effect of over 40% in size
# How it was run: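 SH-SY5Y cells stably expressing GLuc-SERCaMP, treated 16 h with compound (primary 1.53, 7.67, 38.3 uM; confirmation 11 concentrations, up to 76.6 uM), then 100 nM thapsigargin for 4 h. Secreted Gaussia luciferase in medium read by coelenterazine luminescence.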
# [10] = Cell Viability qHTS for small molecule stabilizers of the endoplasmic reticulum resident proteome (AID 1508629); conditions: cell viability counter-screen, 100 nM thapsigargin for final 4 h;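 also: potency is read from the fitted curve at half-maximal effect; compound exposure about 46 h in total before the viability read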
compound,measurement,setting,value
O=C(O[C@H]1[C@@H]2C[C@@H]3OC[C@@](O)([C@H]2[C@H](O[C@@H]2O[C@H](CO)[C@@H](O)[C@H](O)[C@H]2O)O3)[C@@H]1O)c1ccccc1,Potency,[1],inactive
CC1=C2C(=O)O[C@@H](c3ccoc3)[C@]2(C)CCC1,outcome,[2],inactive
same,outcome,[3],inactive
same,outcome,[4],inactive
same,outcome,[5],inactive
same,Potency,[1],inactive
CC[C@@H](c1ccc(F)c(F)c1)n1c(C(=O)OC)c(-c2ccno2)[nH]c1=S,Potency,[6],inactive
CCOC(=O)c1ccnc(CNCC(=O)N(CC)CCN(C)C)c1,Potency,[7],inactive
same,Potency,[1],inactive
CCOc1c2c(c(OCC)c3ccccc13)C(=O)N(c1ccc(CC(=O)NS(=O)(=O)c3ccccc3)cc1)C2,Potency,[1],inactive
CC1CCC23COC(=O)C2=CC(O)CC3C1(C)CCC1=CC(=O)OC1O (stereo not drawn),Potency,[1],inactive
C/C=C/C=C/C(CC(=O)O)Nc1ccc(C=O)cc1 (stereo not drawn),outcome,[2],inactive
same,outcome,[3],inactive
same,outcome,[4],inactive
same,outcome,[5],inactive
CC(=O)c1c(O)cc2cccc3c2c1CC(C)(O)O3 (stereo not drawn),Potency,[6],39.8 µM (active)
Cc1cc(C)cc(NC(=O)Cc2ccc(OC(C)(C)C(=O)O)cc2)c1,Potency,[7],inactive
same,Potency,[1],inactive
C[C@@]12C[C@]3(O)O[C@H](O1)[C@]1(COC(=O)c4ccccc4)[C@H]3C[C@@]12O[C@@H]1O[C@H](COC(=O)c2ccccc2)[C@@H](O)[C@H](O)[C@H]1O,Potency,[1],inactive
O=C1NCc2nc3ccccc3c(=O)n2C1Cc1c[nH]c2ccccc12 (stereo not drawn),Potency,[1],inactive
OC[C@H]1O[C@@H](n2cnc3c2NC=NC[C@H]3O)C[C@@H]1O,Potency,[7],inactive
same,Potency,[1],inactive
CN1C(=O)N[C@@H](Cc2c[nH]c3c(Cl)cccc23)C1=O,Potency,[7],inactive
same,Potency,[1],inactive
OC[C@H]1O[C@@H](n2cnc3c(NCc4ccc(O)cc4)ncnc32)[C@H](O)[C@@H]1O,Potency,[1],inactive
COC(=O)C1=C(C)NC(C)=C(C(=O)OCCCN2CCC(c3ccccc3)(c3ccccc3)CC2)[C@H]1c1cccc([N+](=O)[O-])c1,Potency,[8],39.8 µM (active) and 44.7 µM (active)
same,outcome,[9],inactive
same,Potency,[10],25.1 µM (active) and 28.2 µM (active)
